Measurements reported in PubChem BioAssay (NCATS).
Several values for one entry are separate records, joined by “and”; a condition that tells them apart may be missing. Identical values can stand only once. Results filed as inconclusive are left out. Unmarked numbers belong to inactive results. Activity calls are given as the source filed them. Calls come from the whole dose curve; as a rule, active = well fitted curve in the direction sought with a large enough effect; inconclusive = small, poorly fitted or top-dose-only effect, or another doubt; inactive = no such curve, though single readings can be large; an effect the other way counts as inactive or inconclusive.

Each compound was assayed against Cellular tumor antigen p53 (Homo sapiens) (UniProt P04637) (assay: Primary qHTS for small molecule compounds that upregulate eGFP-tagged delta133p53alpha (in N-terminal) cells. (AID 2060322; note: nearly all actives have a fitted effect of over 75% in size; note: potency is the fitted concentration of half-maximal effect;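 for activation: cells pre-induced with doxycycline then dosed without doxycycline; 0% = DMSO vehicle and 100% = reference activator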)). Settings: NCI-H358 eGFP-delta133p53alpha fluorescence, 24 h; activation: hits give high values.
Method in brief: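 NCI-H358 cells pre-induced 24 h with 10 ng/ml doxycycline for eGFP-delta133p53alpha, plated dox-free and exposed 24 h at 37C to titrated compounds. Fixed, Hoechst-stained; gated GFP peak intensity by laser scanning cytometry, normalized to DMSO (0%) and 57.5 uM 5-azacytidine (100%).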

Cellular tumor antigen p53 (Homo sapiens), sequence (P04637 whole entry, looked up): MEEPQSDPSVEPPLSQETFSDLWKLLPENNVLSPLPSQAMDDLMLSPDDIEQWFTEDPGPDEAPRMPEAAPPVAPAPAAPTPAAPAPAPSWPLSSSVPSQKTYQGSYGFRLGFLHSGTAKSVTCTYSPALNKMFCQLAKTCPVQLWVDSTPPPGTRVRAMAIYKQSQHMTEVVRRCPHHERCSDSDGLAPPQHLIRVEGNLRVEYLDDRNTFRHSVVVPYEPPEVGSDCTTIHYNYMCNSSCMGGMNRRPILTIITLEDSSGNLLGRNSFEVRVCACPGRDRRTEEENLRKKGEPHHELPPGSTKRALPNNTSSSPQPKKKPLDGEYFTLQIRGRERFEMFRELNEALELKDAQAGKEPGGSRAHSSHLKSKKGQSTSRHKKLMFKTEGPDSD

Compound | activation | Potency
C=C1CCC(OC(C)=O)C2(C)CC3OC(=O)C(C)=C3CC12 (configuration not stated) | -0.763% | –
COc1cccc(C)c1C(=O)O[C@@H]1C[C@H](O[C@H]2[C@H](O)C[C@H](O[C@@H]3CCC[C@H]4[C@H]3C=C[C@@H]3CCCC/C=C/[C@H]5C=C(C(=O)O)[C@@H](C)C[C@@]56OC(=O)C(=C6O)OC(=O)[C@@]34C)O[C@@H]2C)O[C@H](C)[C@H]1O | -5.34% | –
COCC(=O)N1CCc2cc(-c3csc(NC(=O)c4cc(OC)cc(OC)c4)n3)ccc21 | 13.7% | –
CNS(=O)(=O)c1ccccc1Nc1nc(Nc2ccc(N3CCN(C)CC3)cc2OC)ncc1Cl | – | 21.3 µM (active)
Nc1nc2c(ncn2CCC(CO)CO)c(=O)[nH]1 | -5.36% | –
COc1cc(O)cc(C)c1C(=O)O[C@@H]1[C@H](O)[C@@H](CO)O[C@H]1n1ccc(=O)[nH]c1=O | 11.5% | –
CC(=O)O[C@H]1[C@H](C)[C@@H](O)[C@H]2[C@@H]1C=C(C(=O)O)[C@H]1C[C@@H]3[C@H]([C@H]21)[C@H]1C(=O)O[C@@H]2CC[C@@]3(C)O[C@]1(O)[C@@H]2C | -11.5% | –
C=C[C@H]1[C@H](O[C@@H]2O[C@H](CO)[C@@H](O)[C@H](O)[C@H]2O)OC=C2C(=O)OCC[C@]21O | -8.04% | –
CC1(C)C[C@@H]2[C@H](C1)[C@@]1(C)C[C@]13C(O)OC[C@]3(O)[C@H]2O (some centres not stated) | 6.25% | –
OC[C@H]1O[C@@H](OC[C@H]2O[C@@H](OCc3ccccc3)[C@H](O)[C@@H](O)[C@@H]2O)[C@H](O)[C@@H](O)[C@@H]1O | -3.82% | –
C=CC(C)(O)CC/C=C(\C)C(=O)OCC1OC(OC2CCC3(C)C(CCC4(C)C3CC=C3C5CC(C)(C)C(O)CC5(C(=O)O)CCC34C)C2(C)C)C(O)C(OC2OC(CO)C(O)C(OC3OC(CO)C(O)C(OC4OC(COC5OC(CO)C(O)C(O)C5O)C(O)C(O)C4O)C3O)C2O)C1O (configuration not stated) | 9.92% | –
C[C@]12CC[C@@H]3c4ccc(O)cc4CC[C@H]3[C@@H]1C[C@@H](O[C@@H]1O[C@H](C(=O)O)[C@@H](O)[C@H](O)[C@H]1O)[C@@H]2O | -6.33% | –
CCN1C(=O)c2ccccc2C1Nc1ccc(OCCN2CCCCC2)cc1 (configuration not stated) | -18.4% | –
CC1(C)CC[C@@]2(C(=O)O[C@@H]3O[C@H](CO)[C@@H](O)[C@H](O)[C@H]3O)C(C1)C1=CCC3[C@@]4(C)CC[C@@H](O[C@@H]5O[C@H](C(=O)O)[C@@H](O[C@@H]6OC[C@@H](O)[C@H](O)[C@H]6O)[C@H](O[C@@H]6OC[C@](O)(CO)[C@H]6O)[C@H]5O)C(C)(C)C4CC[C@@]3(C)[C@]1(C)C[C@H]2O (some centres not stated) | -19.8% | –
COc1c(OC2OC(CO)C(O)C(O)C2O)ccc(O)c1C(=O)OCc1ccccc1O[C@@H]1O[C@H](CO)[C@@H](O)[C@H](O)[C@H]1O (some centres not stated) | 3.82% | –
CC(=O)OC1CC(C)C2(CCC3(CC(=O)OC3O)O2)C2(C)CCCC(C)(C)C12 (configuration not stated) | 22.3% | –
C[C@@H]1O[C@@H](O[C@@H]2[C@@H](O)[C@H](O[C@H]3[C@H](O[C@H]4CC[C@@]5(C)C(CC[C@]6(C)C5CC=C5[C@@H]7CC(C)(C)CC[C@]7(C(=O)O[C@@H]7O[C@H](CO)[C@@H](O)[C@H](O)[C@H]7O[C@@H]7O[C@@H](C)[C@H](O[C@@H]8O[C@@H](C)[C@H](O)[C@@H](O)[C@H]8O)[C@@H](O)[C@H]7O)CC[C@]56C)[C@@]4(C)CO)O[C@H](C(=O)O)[C@@H](O)[C@@H]3O)O[C@H](CO)[C@H]2O)[C@H](O)[C@H](O)[C@H]1O (some centres not stated) | -9.16% | –
CC(=C\C(C)O)/C=C(\C)C(=O)CC1CC(CC(N)=O)CC(=O)O1 (configuration not stated) | -16.8% | –
C=C1[C@H](OC(C)=O)[C@H]2[C@@H](OC(C)=O)C(C)C[C@]2(OC(C)=O)C(=O)[C@H](C)/C=C/C(C)(C)C(=O)[C@H](OC(=O)C(C)C)[C@H]1OC(C)=O (some centres not stated) | -13.7% | –
C=CC1(C)CC(OC(=O)/C(C)=C\COC(C)=O)C(C(=C)C(=O)O)C(O)C1C(=C)CO (configuration not stated) | 0% | –
C=C1C(=O)OC2/C=C(\CO)CC/C=C(\C=O)C(OC)C(OC(=O)C(C)CC)C12 (configuration not stated) | -6.11% | –
Cc1cc(N2CCCCC2)nc2ccccc12 | 13.7% | –
CCCCS(=O)(=O)N[C@@H](Cc1ccc(OCCCCC2CCNCC2)cc1)C(=O)O | -22% and 10.3% | –

The compounds below were run against Aldehyde dehydrogenase, mitochondrial (Homo sapiens) (UniProt P05091) (assay: qHTS for Inhibitors of the Aldehyde Dehydrogenase Family (ALDH2) Primary screen (AID 2061308;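 note: plate controls were vehicle for no effect and reference inhibitor for full effect; nearly all actives have a fitted effect of over 55% in size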)). Settings: ALDH2 enzyme inhibition qHTS, 1536-well; series mostly up to 56 µM; activity change, negative = inhibition: at the top concentration.

Compound | activity change, negative = inhibition
CC1(CCOC2OC(CO)C(O)C(O)C2O)CCC23OC2(C1)C(O)CC1C(C)(C(=O)O)CCCC13C (configuration not stated) | 8.29% [at 28 µM]
C=C1CC[C@H]2[C@@H](/C=C(\C)C(=O)[C@@]3(OC(C)=O)C[C@H](C)[C@H](OC(C)=O)[C@@H]3[C@H]1OC(C)=O)C2(C)C | -13.4% [at 28 µM]
CC(=O)C1=C(O)C=C2Oc3c(C(C)=O)c(O)c(C)c(O)c3[C@]2(C)C1=O | -14%
CCC(C)C(C(=O)O)N1Cc2c(OCC=C(C)C)c(C)c(OC)c(C(=O)O)c2C1=O (configuration not stated) | -18.7% [at 28 µM]
CC1COC2(OC3CC4C5CC(O[C@@H]6O[C@H](C)[C@@H](O[C@@H]7O[C@@H](C)[C@H](O)[C@@H](O)[C@H]7O)[C@H](O)[C@H]6O)C6CC(O)CCC6(C)C5CCC4(C)C3C2C)C(O)C1 (some centres not stated) | -6.68% [at 16.9 µM]
CC1(C)CC[C@]2(C(=O)O)CC[C@]3(C)C(=CCC4[C@@]5(C)CC[C@H](O[C@@H]6O[C@H](C(=O)O)[C@@H](O)[C@H](O)[C@H]6O)C(C)(CO)C5CC[C@]43C)C2C1 (some centres not stated) | -8.41% [at 16.9 µM]
COC(=O)CC(O)CC(O)/C=C/c1c(C)ccc2c1C(O)CC(C)C2 (configuration not stated) | 1.06%
C[C@@H]1C(=O)O[C@H]2C[C@]34[C@H]5C[C@@H](C(C)(C)C)[C@]36[C@@H](OC(=O)[C@H]6O)O[C@]4(C(=O)O5)[C@]21O | 6.67% [at 28 µM]
Cc1occc(=O)c1O[C@@H]1O[C@H](CO[C@@H]2OC[C@](O)(CO)[C@H]2O)[C@@H](O)[C@H](O)[C@H]1O | -2.23% [at 28 µM]
COc1cc(CO)cc(OC)c1O[C@@H]1O[C@H](CO)[C@@H](O)[C@H](O)[C@H]1O | 6.2%
O=C(OCC12OC1C=CC(OC(=O)c1ccccc1)C2O)c1ccccc1 (configuration not stated) | 3.14%
CN1CCc2cc3c(cc2C(=O)Cc2cc4c(cc2C1)OCO4)OCO3 | -2.64%
CC1OC(OC2C(CO)OC(OCC3OC(OC(=O)C45CCC(C)(C)CC4C4=CCC6C7(C)CCC(OC8OC(CO)C(O)C(OC9OC(CO)C(O)C(O)C9O)C8O)C(C)(C)C7CCC6(C)C4(C)CC5)C(O)C(O)C3O)C(O)C2O)C(O)C(O)C1OC1OC(CO)C(O)C(O)C1O (configuration not stated) | -2.7% [at 11.2 µM]
COc1cc(/C=C/C(=O)OC2CC(OC(C)=O)C(OC(C)=O)C3C2CCC2C(=O)OC(c4ccoc4)CC23C)ccc1O[C@@H]1O[C@H](CO)[C@@H](O)[C@H](O)[C@H]1O (some centres not stated) | 4.73% [at 16.9 µM]
C=C1C2CCC3CC2(CC(O)C2(O)C1CC(OC1OC(CO)C(O)C(O)C1O)C2(C)C)CC3(C)O (configuration not stated) | -0.768% [at 28 µM]
CC(=O)OCC1OC(O[C@H]2CC[C@]34C[C@]35CC(O)[C@]3(C)[C@@H]([C@H](C)CC/C=C(\C)C(=O)O)C(O)C[C@@]3(C)C5CC[C@H]4C2(C)C)C(O)C(O)C1OC1OCC(O)C(O)C1O (some centres not stated) | 8.24% [at 16.9 µM]
CC1(C)CC[C@]2(C(=O)O[C@@H]3O[C@H](CO)[C@@H](O)[C@H](O)[C@H]3O)CC[C@]3(C)C(=CCC4[C@@]5(C)C[C@@H](O)[C@H](O)[C@](C)(C(=O)O)C5CC[C@]43C)C2C1O (some centres not stated) | -0.0832% [at 16.9 µM]
C=C1CCC(OC(C)=O)C2(C)CC3OC(=O)C(C)=C3CC12 (configuration not stated) | -1.32%
COc1cccc(C)c1C(=O)O[C@@H]1C[C@H](O[C@H]2[C@H](O)C[C@H](O[C@@H]3CCC[C@H]4[C@H]3C=C[C@@H]3CCCC/C=C/[C@H]5C=C(C(=O)O)[C@@H](C)C[C@@]56OC(=O)C(=C6O)OC(=O)[C@@]34C)O[C@@H]2C)O[C@H](C)[C@H]1O | -2.01% [at 16.9 µM]
COCC(=O)N1CCc2cc(-c3csc(NC(=O)c4cc(OC)cc(OC)c4)n3)ccc21 | -7.13%
CNS(=O)(=O)c1ccccc1Nc1nc(Nc2ccc(N3CCN(C)CC3)cc2OC)ncc1Cl | -4.8%
Nc1nc2c(ncn2CCC(CO)CO)c(=O)[nH]1 | 12%
COc1cc(O)cc(C)c1C(=O)O[C@@H]1[C@H](O)[C@@H](CO)O[C@H]1n1ccc(=O)[nH]c1=O | -6.2% [at 28 µM]
CC(=O)O[C@H]1[C@H](C)[C@@H](O)[C@H]2[C@@H]1C=C(C(=O)O)[C@H]1C[C@@H]3[C@H]([C@H]21)[C@H]1C(=O)O[C@@H]2CC[C@@]3(C)O[C@]1(O)[C@@H]2C | 1.51% [at 28 µM]
C=C[C@H]1[C@H](O[C@@H]2O[C@H](CO)[C@@H](O)[C@H](O)[C@H]2O)OC=C2C(=O)OCC[C@]21O | 6.49%
CC1(C)C[C@@H]2[C@H](C1)[C@@]1(C)C[C@]13C(O)OC[C@]3(O)[C@H]2O (some centres not stated) | 3.62%
OC[C@H]1O[C@@H](OC[C@H]2O[C@@H](OCc3ccccc3)[C@H](O)[C@@H](O)[C@@H]2O)[C@H](O)[C@@H](O)[C@@H]1O | 4.35% [at 28 µM]
C=CC(C)(O)CC/C=C(\C)C(=O)OCC1OC(OC2CCC3(C)C(CCC4(C)C3CC=C3C5CC(C)(C)C(O)CC5(C(=O)O)CCC34C)C2(C)C)C(O)C(OC2OC(CO)C(O)C(OC3OC(CO)C(O)C(OC4OC(COC5OC(CO)C(O)C(O)C5O)C(O)C(O)C4O)C3O)C2O)C1O (configuration not stated) | 1.9% [at 11.2 µM]
C[C@]12CC[C@@H]3c4ccc(O)cc4CC[C@H]3[C@@H]1C[C@@H](O[C@@H]1O[C@H](C(=O)O)[C@@H](O)[C@H](O)[C@H]1O)[C@@H]2O | -13.8%
